Out of some 13,000 compounds screened, about 3,200 (25%) showed an effect of 50% or more. The list shows a part of the results.
The molecules below were run on P. falciparum stage V gametocytes. Conditions: 48 h, 5 µM; inhibitor.
Set-up: BacTiter-Glo ATP luminescence viability of purified stage V gametocytes in 384-well plates, per cent inhibition versus DMSO

| SMILES | % Inhibition [%] |
| --- | --- |
| CC12CN3CC(C)(CN(C1)C3c1cc(Br)ccc1O)C2O (stereo not shown) [TCMDC-123838] | -31.33 |
| Cc1cccc2nc(-c3ccc(-c4ccc(CNCC5CCCO5)cc4)s3)[nH]c12.O=C(O)C(F)(F)F (stereo not drawn) [TCMDC-133101] | 42.96 |
| COc1ccc(OCC(=O)Nc2nc(-c3ccc(OC)cc3)c(C)s2)cc1 [TCMDC-124330] | 22.09 |
| O=C(Nc1ccc(Br)cc1)N(CCN1CCOCC1)CC(O)COCc1ccc(Cl)c(Cl)c1 (stereo not shown) [TCMDC-141490] | 5.181 |
| O=C(Nc1cccc(CN2CCCN(Cc3ccc4c(c3)OCO4)CC2)c1)c1ccc2ccccc2c1 [TCMDC-141852] | -18.83 |
| COc1ccc2nccc([C@@H](O)CN3CCC(NCc4cc5ccccc5[nH]4)CC3)c2n1 [TCMDC-140670] | 14.92 |
| COc1ccc(-c2ncnc(C(F)(F)F)c2-c2ccc(Cl)cc2)c(O)c1 [TCMDC-123728] | 11.32 |
| Cc1cc2nc(-c3ccc(OCC(=O)NCc4ccc(C(C)(C)C)cc4)cc3)[nH]c2cc1C [TCMDC-140440] | 63.48 |
| CCCC(C(=O)OCCN(CC)CC)(c1ccc(Cl)cc1)c1ccc(Cl)cc1 [TCMDC-141994] | 16.96 |
| Cc1ccc(-c2nc3ccc(C(=O)NC4CCC(N5CCCc6ccc(C#N)cc6C5)CC4)cc3[nH]2)cc1 (stereo not drawn) [TCMDC-133551] | -1.563 |
| CC(CN1CCN(C)CC1)C(=O)Nc1cccc(-c2cccc(-c3nc4ccc(F)cc4[nH]3)c2)c1 (stereo not drawn) [TCMDC-137145] | 48.07 |
| O=C(/C=C/c1ccc(Cl)cc1)NCCCCCN1CCC(c2c[nH]c3ccccc23)CC1 [TCMDC-139234] | 97.27 |
| CCc1ccc(NC(=O)c2ccc(CN3CCCN(Cc4cccc(Cl)c4)CC3)cc2)cc1 [TCMDC-136438] | -4.503 |
| O=C(/C=C/c1ccc(Cl)c(Cl)c1)NCCCCCN1CCC(NC(=O)Nc2ccc(Cl)c(Cl)c2)CC1 [TCMDC-139387] | -30.31 |
| CCN(c1ccc(F)cc1)S(=O)(=O)c1cc(Br)cc2c1N(C(=O)C1CC1)CC2 [TCMDC-123802] | -9.966 |
| CN1CCN(c2ccnc3ccc(NC(=O)Nc4ccc(-c5ccncc5)c(C(F)(F)F)c4)cc23)CC1 [TCMDC-139260] | 40.16 |
| CN(C)CCCOc1ccc(CN2CC[C@H](NC(=O)c3ccc(Cl)c(Cl)c3)C2)c2ccccc12 [TCMDC-140267] | 76.67 |
| O=C1C(C2CCC(c3ccc(Cl)cc3)CC2)=C2OCC3COC2(O3)c2ccccc21 (stereo not shown) [TCMDC-138169] | 65.18 |
| Cc1cc(C)c2cc(CNCCCNc3nc4ccccc4[nH]3)[nH]c2c1 [TCMDC-140069] | 42.15 |
| CCN(CC)CCN(Cc1ccc(-c2ccc(C(F)(F)F)cc2)nc1)C(=O)Cn1cc(Cc2cnn(C)c2)c(=O)n2nc(-c3ccccc3)cc12 [TCMDC-140691] | 119 |
| COc1ccc(Nc2nccc(NCC(O)c3cccc(C(F)(F)F)c3)n2)cc1 (stereo not shown) [TCMDC-136585] | -13.64 |
| CC(=O)Nc1cccc(C(=O)Nc2cccc(-c3ccc(-c4nc5c(C)cccc5[nH]4)cc3)c2)c1 [TCMDC-132136] | -12.3 |
| N#Cc1cccc(NC(=O)Nc2cccc(-c3cccc(-c4nc5ccc(F)cc5[nH]4)c3)c2)c1 [TCMDC-133197] | -38 |

| SMILES | % Inhibition [%] |
| --- | --- |
| Cc1[nH]c2ccccc2c1C1=CCN(CC2CC2C(=O)c2ccccc2)CC1 (stereo not shown) [TCMDC-136870] | 56.06 |
| O=C(O)c1cc(C(F)(F)F)co1 [TCMDC-124155] | -1.887 |
| O=C(NCCCCN1CCC(c2ccc3ccccc3c2O)CC1)c1ccc(-c2ccc(Cl)cc2)cc1 [TCMDC-138663] | 108.9 |
| Oc1ccccc1CNCC(O)c1cc(C(F)(F)F)cc(C(F)(F)F)c1 (stereo not shown) [TCMDC-140304] | -68.09 |
| O=C(/C=C/c1ccc(Cl)c(Cl)c1)NCCCCCN1CCC(CCNC(=O)/C=C/c2ccc(Cl)c(Cl)c2)CC1 [TCMDC-139998] | 17.18 |
| O=C(NCCCCN1CCC(c2c[nH]c3ccc(-c4ccccc4)cc23)CC1)c1ccc(-c2ccccc2)cc1 [TCMDC-139064] | 108.8 |
| COc1ccc(-c2ccc(NC(=O)c3cccc(F)c3)cc2)cc1CN1CCCN(C)CC1 [TCMDC-132528] | 79.48 |
| FC(F)(F)c1ccc(-c2cncc(-c3ccc(C(F)(F)F)cc3)n2)cc1 [TCMDC-138711] | -27.18 |
| Cn1nccc1C(=O)NCCNCc1cccc(-c2cccc(-c3nc4cc(F)ccc4[nH]3)c2)c1.O=C(O)C(F)(F)F [TCMDC-133020] | -34.05 |
| COc1ccc(-c2nonc2NC(=O)c2ccc(OC(C)C)cc2)cc1OC [TCMDC-125130] | 61.65 |
| COc1cc2nc(SCC(C)C)n(CCCn3ccnc3)c(=N)c2cc1OC [TCMDC-125667] | 47.91 |
| Cn1c(=O)c2nc(-c3ccc(Cl)cc3)nnc2n(CCCC#N)c1=O [TCMDC-138537] | 18.59 |
| Nc1ncnc2occ(-c3ccc(NC(=O)Nc4cc(C(F)(F)F)ccc4F)cc3)c12 [TCMDC-141371] | 14.45 |
| CNCCNCc1cccc(-c2ccc(-c3nc4ccccc4[nH]3)s2)c1 [TCMDC-132823] | 28.05 |
| Cc1ccc(Cn2nc(Cl)c(N3CCNCC3)cc2=O)cc1NC(=O)Nc1ccc(-c2ccccc2)cc1 [TCMDC-141698] | 114.4 |
| Cc1cc(N[C@@H](CC(C)C)C(=O)NC2CCCC2)nc(NCCc2ccc(F)cc2)n1 [TCMDC-134791] | 99.38 |
| Cc1cc(C=C2SC(=Nc3ccccc3)N(C3CCCC3)C2=O)c(C)n1-c1ccc(Cl)cc1 [TCMDC-125698] | -5.321 |
| Cc1cc(N)ncc1-c1ccc(NC(=O)Nc2cc(C(F)(F)F)ccc2F)cc1 [TCMDC-133438] | 25.29 |
| CCN(CC)CCNc1ccnc2c3ccccc3n(C)c12 [TCMDC-131844] | 2.979 |
| CCOC(=O)C(NC(=O)Cc1ccccc1)C(C)C (stereo not drawn) [TCMDC-131334] | -5.463 |
| CC1CN(c2cc(=O)n(Cc3cccc(NC(=O)Nc4ccc(-c5ccccc5)cc4)c3)cn2)CC(C)N1 (stereo not shown) [TCMDC-133365] | -7.987 |
| COc1ccc2ncc(Cl)c(N3CCC(CCNCc4ccc5c(n4)NC(=O)CS5)CC3)c2c1.Cl [TCMDC-141958] | 0.05948 |
| Cc1cccc(NC(c2cccs2)c2c(NC(=O)c3ccccc3)sc(C)c2C)n1 (stereo not shown) [TCMDC-124747] | -63.38 |

| SMILES | % Inhibition [%] |
| --- | --- |
| COc1ccc2nc(-c3ccccc3)cc(NN=Cc3ccc([N+](=O)[O-])o3)c2c1 [TCMDC-142040] | -17.37 |
| O=C(Nc1ccc(-c2nc3ccccc3[nH]2)cc1)c1cccc([N+](=O)[O-])c1 [TCMDC-123637] | -11.52 |
| O=C(/C=C/c1ccc(Cl)c(Cl)c1)N1CCC(CCN2CCC(c3c[nH]c4cc5c(cc34)OCO5)CC2)CC1 [TCMDC-139836] | 55.11 |
| CC(C)(C)c1ccc(CNC(=O)COc2ccc(-c3nnc(-c4cccc([N+](=O)[O-])c4)o3)cc2[N+](=O)[O-])cc1 [TCMDC-134986] | -5.433 |
| COc1ccc(NC(=O)/C=C/c2ccc(-c3ccc(-c4noc(C)n4)cc3)cc2)cc1OCCN(C)C [TCMDC-138985] | 62.93 |
| c1ccc(-c2cc(NCCNc3cc(-c4ccccc4)nc4ccccc34)c3ccccc3n2)cc1 [TCMDC-137986] | 24.95 |
| COc1ccc2nc(C)cc(Nc3ccc(Oc4ccc5ccccc5c4Cl)c(Cl)c3)c2c1 [TCMDC-124244] | 45.95 |
| CCCCCCN(C(=O)OCc1ccccc1)C1CCN(C(=O)OC(C)(C)C)CC1C(=O)OCC (stereo not shown) [TCMDC-140339] | 26.28 |
| COc1cc(C(=O)N2CCOC(CCN3CCC4c5ccccc5CC43)(c3ccc(Cl)c(Cl)c3)C2)cc(OC)c1OC (stereo not shown) [TCMDC-135567] | -73.24 |
| CSc1nccc(-c2ccc3ccnc(N)c3c2)n1 [TCMDC-136641] | 63.58 |
| Cn1nc(C(F)(F)F)c(-c2ccc(F)cc2)c1NC(=O)Nc1ccc(F)cc1 [TCMDC-124506] | 65.51 |
| CCCCCCCn1c(=N)n(CC(O)c2ccc(Cl)c(Cl)c2)c2ccccc21 (stereo not drawn) [TCMDC-124065] | 113.9 |
| CC(C)Cc1csc(NC(=O)C=Cc2ccco2)c1C(=O)O [TCMDC-125660] | 6.698 |
| CCc1ccc(N2C(N)=NC(N)=NC2(C)C)cc1 [TCMDC-137714] | 18.99 |
| O=C(NCC(NCCCNc1cc(=O)c2ccccc2[nH]1)c1cc(Br)cc(Br)c1)C1=CCCC1 (stereo not shown) [TCMDC-140317] | -52.55 |
| CCCOc1ccc(-c2nonc2NC(=O)c2cccc(OC)c2)cc1OCCC [TCMDC-124765] | 56.26 |
| CN(C)Cc1c(O)ccc2[nH]c(-c3ccc(OC(F)(F)F)cc3)nc12 [TCMDC-136529] | -83.05 |
| COc1cc2ncnc(Nc3ccc(OCc4ccccc4)c(C(F)(F)F)c3)c2cc1OC [TCMDC-131921] | 4.607 |
| COc1ccc(-c2ccc(NC(=O)c3cccc(Cl)c3)c(F)c2)cc1CNC(C)C [TCMDC-132766] | 31.53 |
| CCNC(=O)Nc1cccc(-c2ccc(-c3nc4cccc(C)c4[nH]3)s2)c1 [TCMDC-133169] | -0.5138 |
| COc1cccc(CN2CCCN(Cc3cccc(NC(=O)c4ccc(-c5ccccc5)cc4)c3)CC2)c1 [TCMDC-141847] | -61.09 |

Source: article PMC4552634, “A New Set of Chemical Starting Points with Plasmodium falciparum Transmission-Blocking Potential for Antimalarial Drug Discovery” (PLoS ONE, 2015)
